Assay results reported in PubChem BioAssay (NCATS).
Inconclusive results are not listed. Entries that show only a call come without a potency. Unmarked numbers belong to inactive results. The source made the active and inactive calls. Calls come from the whole dose curve; as a rule, active = well fitted inhibition curve with a large enough effect; inconclusive = small, poorly fitted or top-dose-only effect; inactive = flat fitted curve, though single readings scatter.

Assay: Primary qHTS for inhibitors of nuclear receptor binding SET domain protein 2 (NSD2) in an isogenic RCH-ACV NSD2 p.E1099K mutant (9B) (AID 1645876); note: nearly all actives have a fitted effect of over 70% in size
Settings: RCH-ACV (leukaemia line) NSD2 E1099K (9B) viability, CellTiter-Glo, 72 h; series mostly up to 44.9 µM
Potency is the fitted concentration of half-maximal effect.

Structure (SMILES) | activity change, negative = viability loss | Potency | outcome
CC1(C)CC[C@]2(CO[C@@H]3O[C@H](CO)[C@@H](O)[C@H](O)[C@H]3O)[C@@H](O)C[C@]3(C)C(=CCC4[C@@]5(C)CC[C@H](O[C@@H]6O[C@H](CO[C@@H]7O[C@H](CO[C@@H]8OC[C@@H](O)[C@H](O)[C@H]8O)[C@@H](O)[C@H](O)[C@H]7O)[C@@H](O)[C@H](O)[C@H]6O)C(C)(C)C5CC[C@]43C)[C@@H]2C1 (stereo partly specified) | -11.3% [at 9.23 µM] |  | 
C=C(C(=O)OC)C1C(O)CC2(C)C(O)CCC(=O)C2C1O (stereo unspecified) |  | inactive | 
COC(=O)C1=CO[C@@H](O[C@@H]2O[C@H](CO)[C@@H](O)[C@H](O)[C@H]2O)[C@H]2[C@@H]1C=C[C@@]21C=C([C@H](C)O)C(=O)O1 |  | inactive | 
COc1cc(C2Oc3c(OC)cc(CCCO)cc3C2CO)ccc1O[C@H]1O[C@H](C)[C@@H](O)[C@H](O)[C@@H]1O (stereo partly specified) |  | inactive | 
C=CC(C)(O)C(O)CC1C(C)(O)C(O)C(O)C2C(C)(C)CCCC21C (stereo unspecified) |  | inactive | 
C=C1C(O)CC2C(C(=O)O)=COC(O[C@@H]3O[C@H](COC(=O)/C=C/c4ccc(O)cc4)[C@@H](O)[C@H](O)[C@H]3O)C12 (stereo partly specified) |  | inactive | 
COc1cc(C2c3cc4c(c(O)c3CC(CO)C2C(=O)O)OCO4)cc(OC)c1O (stereo unspecified) |  | 2.52 µM (active) | 
CCOc1ccc2nc(SCCN3CCOCC3)[nH]c2c1 |  | inactive | 
Cc1cc(C)cc(C(=O)NOCCCCCC(=O)NO)c1 |  | 0.515 µM (active) | 
C[C@@H]1CC[C@]2(C(=O)O)CC[C@]3(C)C(=CCC4[C@@]5(C)C[C@@H](O)[C@H](O)[C@@](C)(CO)C5CC[C@]43C)C2[C@]1(C)O (stereo partly specified) |  | inactive | 
C=CC(C)(CC/C=C(\C)C(=O)OC)OC1OC(COC(=O)CC(C)(O)CC(=O)O)C(OC2OC(CO)C(O)C(O)C2O)C(O)C1O (stereo unspecified) |  | inactive | 
COC(=O)c1cc(OC)c(O[C@@H]2O[C@@H](C)[C@H](O)[C@@H](O)[C@H]2O)c(OC)c1 |  | inactive | 
CC/C=C\[C@H](O)[C@H](O)C1=C(C)C(=O)[C@]2(O1)C(=O)N[C@@](OC)(C(=O)c1ccccc1)[C@@H]2O |  | inactive | 
CC1(C)CC[C@@]2(C(=O)O[C@@H]3O[C@H](CO)[C@@H](O)[C@H](O)[C@H]3O)C(C1)C1=CCC3[C@@]4(C)CC[C@@H](O[C@@H]5O[C@H](C(=O)O)[C@@H](O[C@@H]6OC[C@@H](O)[C@H](O)[C@H]6O)[C@H](O[C@@H]6OC[C@](O)(CO)[C@H]6O)[C@H]5O)C(C)(C)C4CC[C@@]3(C)[C@]1(C)C[C@H]2O (stereo partly specified) | -47.8% [at 9.23 µM] |  | 
CC1=CCC(C(C)(C)O[C@@H]2O[C@H](CO[C@@H]3O[C@@H](C)[C@H](O)[C@@H](O)[C@H]3O)[C@@H](O)[C@H](O)[C@H]2O)CC1 (stereo partly specified) |  | inactive | 
C=C1CCC2C(C)(C(=O)OC)CCCC2(C)C1CCC(C)CC(=O)O (stereo unspecified) |  | inactive | 

Structure (SMILES) | activity change, negative = viability loss | Potency | outcome
COc1cc(O)cc(C)c1C(=O)O[C@H]1[C@@H](OC(C)=O)[C@H](n2ccc(=O)[nH]c2=O)O[C@@H]1CO |  | inactive | 
CC1OC(O[C@H]2CC[C@@]3(C)C(CC[C@]4(C)C3CC=C3C5CC(C)(C)CC[C@]5(C(=O)OC5OC(CO)C(OC6OC(COC7OCC(O)C(O)C7O)C(O)C(O)C6O)C(O)C5O)CC[C@]34C)C2(C)C)C(O)C(O)C1OC1OCC(OC2OCC(O)C(O)C2O)C(O)C1O (stereo partly specified) |  |  | inactive [at 9.23 µM]
CCC1C(=O)N(C)c2cnc(Nc3ccc(C(=O)NC4CCC(N5CCN(CC6CC6)CC5)CC4)cc3OC)nc2N1C(C)C (stereo unspecified) |  | 0.0183 µM (active) | 
Cc1nc(NC(=O)N2CCCC2C(N)=O)sc1-c1csc(C(C)(C)C)n1 (stereo unspecified) |  | 4.59 µM (active) | 
Cc1cc(O)cc(O[C@@H]2O[C@H](CO)[C@@H](O)[C@H](O)[C@H]2O)c1 |  | inactive | 
C=C[C@H]1C(O[C@@H]2O[C@H](CO)[C@@H](O)[C@H](O)[C@H]2O)OC=C2C(=O)N3CCc4c([nH]c5ccccc45)C3CC21 (stereo partly specified) |  | inactive | 
Nc1ncnc2c1ncn2CCNCCCCCO |  | inactive | 
C/C=C(\C)C(=O)OCC1OC(OC2OC(COC(=O)/C(C)=C/C)C(OC3OC(CO)C(OC(=O)/C(C)=C/C)C(OC(=O)/C(C)=C/C)C3O)C(O)C2O)C(O)C(O)C1OC1OC(CO)C(OC(=O)/C(C)=C/C)C(OC(=O)/C(C)=C/C)C1O (stereo unspecified) | -4.2% [at 9.23 µM] |  | 
C[C@@H]1O[C@@H](O[C@H]2[C@H](O[C@H]3[C@H](O)[C@@H](C(=O)O)O[C@@H](O[C@H]4CC[C@@]5(C)C(CC[C@]6(C)C5CC[C@]57OC[C@@]8(CCC(C)(C)CC85)[C@H](O)C[C@]76C)C4(C)C)[C@@H]3O[C@@H]3O[C@H](CO)[C@@H](O[C@@H]4OC[C@@H](O)[C@H](O)[C@H]4O)[C@H](O)[C@H]3O)O[C@H](CO)[C@H](O)[C@@H]2O)[C@H](O)[C@H](O)[C@H]1O (stereo partly specified) | 0.445% [at 9.23 µM] |  | 
CC1=CC2C(CC1OC1OC(CO)C(O)C(O)C1O)C(C)CC(=O)C2C(C)C (stereo unspecified) |  | inactive | 
CC1(C)CCCC2(C)C=C(C(=O)O)C(O)CC12 (stereo unspecified) |  | inactive | 
C[C@H](C/C=C/C(C)(C)O)[C@H]1CC[C@@]2(C)[C@@H]3[C@@H](O[C@@H]4O[C@H](CO)[C@@H](O)[C@H](O)[C@H]4O)C=C4C(CC[C@H](O)C4(C)C)[C@]3(C=O)CC[C@]12C (stereo partly specified) |  | inactive | 
CC12CCC3c4ccc(O)cc4CCC3C1CC(OC1OC(C(=O)O)C(O)C(O)C1O)C2O (stereo unspecified) |  | inactive | 
C[C@@H]1O[C@@H](O[C@H]2[C@H](O)[C@@H](O)[C@H](OC3CCC4(C)C5CCC(C)(C(CO)OC6OC(CO)C(O)C(O)C6O)CC5=CCC4C3(C)C)O[C@@H]2CO)[C@H](O)[C@H](O)[C@H]1O (stereo partly specified) |  | inactive | 
O=C1C=CC2OC(c3ccccc3)C(O)C2O1 (stereo unspecified) |  | 5.78 µM (active) | 
